# From PubChem BioAssay
# NS3h inh CB – HCV NS3 helicase inhibitors, primary screen, biochemical, fluorescence polarization, ChemBridge library; Hepatitis C virus NS3 helicase; NS3h Cy5-dT15 DNA binding; inhibition, % at 100 µM; actives 1.6% (n = 16,000);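 active = inhibition above the average over every tested compound plus 3 SD, cut at about 40% in these data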
# Cy5 interf NS3h – Cy5 fluorescence quenchers or enhancers, artefact control for HCV NS3 helicase inhibitor project, biochemical, ChemBridge library, Cy5 readout; Cy5-dT15 DNA with NS3h, fluorescence interference; actives lie on both sides; signal over control mean, under 1 quenches; fluorescence interference ratio at 100 µM; actives 6% (n = 16,000); AID 720488, 2013;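 active = compound fluorescence over control fluorescence at most 0.8, a quencher, or at least a set upper limit, an enhancer; inactive = ratio between 0.8 and the set upper limit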
# Numbers without * were called inactive. Compounds with a hit are over-represented: about 6.9% of the library has one in this group of screens.
SMILES,NS3h inh CB,Cy5 interf NS3h
O=C1NC(=O)/C(=C/c2ccc(OC(=O)c3ccccc3I)cc2)S1,8,1.1
CC(=O)Nc1nc(C)c(-c2csc(Nc3ncccn3)n2)s1,-17,0.51*
COc1cccc(CN2CCN(Cc3ccc(Br)cc3)CC2)c1OC,-10,0.92
O=C1c2cc(S(=O)(=O)Nc3ccncc3)ccc2-c2ccc(S(=O)(=O)Nc3ccncc3)cc21,15,0.92
COc1ccc(/C=C2/Sc3ccccc3C2=O)cc1,14,0.95
CCN(CC)c1ccc(NC(=O)c2ccc(Br)cc2)cc1,8,1
O=C1NC(=O)C(=Cc2ccccc2OCCOc2ccccc2)C(=O)N1,30,1
Cc1oc(C(=O)O)cc1CSCc1cc(C(=O)O)oc1C,2,1.1
CCOc1cc(/C=C2\SC(=S)N(c3cccc(OC)c3)C2=O)ccc1O,14,0.98
Cc1ccc(C2=C/C(=C\c3ccc(-c4ccccc4C(=O)O)o3)C(=O)O2)cc1,24,0.79*
O=[N+]([O-])c1cccc(C2=Nn3c(Cc4ccccc4)nnc3SC2)c1,9,0.99
CC(=O)O/N=C1/Sc2ccccc2C1=O,20,1
O=C(O)CCCCCN1C(=O)C(=O)C(=C(O)c2ccc(F)cc2)C1c1ccc(Cl)cc1 (stereo not given),-1,1
CCOc1ccccc1NC(=O)CSc1nnc(C)s1,0,0.68*
COc1ccc(C2C(C(=O)OC(C)C)=C(C)N=c3s/c(=C\c4ccc5c(c4)OCO5)c(=O)n32)cc1 (stereo not given),2,1
O=C(NC(c1ccccc1)c1ccccc1)C(=O)c1c[nH]c2ccccc12,15,0.66*
COC(=O)c1ccc(NC(=S)NC(=O)c2ccc(OC)cc2)cc1,21,0.95
Cc1c(C#N)c2nc3ccccc3n2c(=O)c1=Cc1sc2ccccc2c1O,-7,0.87
COc1ccc(S(=O)(=O)N2CCN(Cc3cccc(OC)c3)CC2)cc1,12,0.94
O=C(CCC1CCCC1)NC1CCCCCCC1,-1,0.99
COc1ccc(S(=O)(=O)N(CC(=O)Nc2ccc(Br)cc2)c2ccc(C)cc2)cc1OC,17,0.68*
CC(=O)c1ccc(NC(=S)NC(=O)c2ccccc2)cc1,24,0.89
Nc1ccc(S(=O)(=O)N2CCCCCC2)cc1,2,0.75*
Cc1ccc(-c2nc3ccccn3c2NC(=O)c2ccccc2)cc1,20,0.78*
COC(=O)c1ccc(NC(=O)c2c(Cl)cccc2Cl)cc1,6,1.1
SMILES,NS3h inh CB,Cy5 interf NS3h
Cc1cc(NC(=O)c2ccc(Cl)cc2)ccc1-c1cc2ccccc2oc1=O,3,0.66*
CC1C(c2ccccc2)NC(c2ccccc2)C(C)C1(O)c1ccccc1 (stereo not given),4,0.68*
Cc1cc2c(Nc3c([N+](=O)[O-])ccc4c3=NC3(CCCCC3)N=4)cccc2nn1,6,0.95
Nc1nnnn1/N=C\c1ccc(OCc2ccccc2)cc1,-5,1.1
O=[N+]([O-])c1ccc(CSc2nnc(-c3cccc(F)c3)n2-c2ccccc2)cc1,4,0.79*
O=C(Nc1ccc(-c2cnc(-c3ccc(NC(=O)c4ccccc4)cc3)nc2)cc1)c1ccccc1,3,0.95
CCCCOC(=O)c1cccc(-c2ccc(/C=C3\C(=O)N(c4ccc(S(N)(=O)=O)cc4)N=C3C)o2)c1,-1,1
O=C(CN(c1cccc([N+](=O)[O-])c1)S(=O)(=O)c1ccccc1)NCCSc1ccc(Cl)cc1,24,0.72*
CC1CCN(c2cccc3c2C(=O)c2ccccc2C3=O)CC1,8,1
CC(C)(C)C(=O)Nc1ccc(-c2nc3ccccc3o2)cc1,0,1
CCOc1ccccc1/C=C1/C(=O)NN(c2ccc(C)c(Cl)c2)C1=O,14,0.74*
CN1C(=O)/C(=C2/C(=O)N(CC(N)=O)c3ccccc32)SC1=S,3,0.88
CCNc1cc(C)c(C)cc1-n1cnc(-c2ccc([N+](=O)[O-])cc2)c1,9,0.99
CCOc1cc(C(=S)N2CCOCC2)ccc1OS(=O)(=O)c1ccc(C)cc1,11,0.88
CC(C1CC1)N(Cc1ccccc1)C(=O)Nc1cccc([N+](=O)[O-])c1 (stereo not given),7,0.61*
O=C1NC(=O)N(c2ccccc2)C(=O)/C1=C\c1cccc(OCc2ccccc2F)c1,14,1
COc1c(Cl)cc(C(=O)Nc2cccc3ccccc23)cc1Cl,1,0.98
Cc1ccc(-c2ccc(C=C3C(=O)NC(=O)NC3=O)o2)c([N+](=O)[O-])c1,41*,0.72*
O=C(Nc1ccc(-c2nc3ccccc3s2)cc1)c1cc2ccccc2oc1=O,0,1.1
Cn1c(=O)oc2cc(Cl)c(C(=O)O)cc21,-8,1
COc1ccc(C(=O)Nc2cc(C)nc3ccccc23)cc1OC,1,0.94
COc1ccc(S(=O)(=O)Nc2ccc(Br)cc2C)cc1,18,1.1
COc1ccc(/C=C/C(=O)N2CCCCCC2)cc1Br,3,0.96
[O-][n+]1cc(O)c(Br)c2ccccc21,11,0.7*
CCOc1cccc(C(=O)Nc2ccc(NC(=O)c3ccco3)c(OC)c2)c1,4,0.92
SMILES,NS3h inh CB,Cy5 interf NS3h
O=C1NC(=Nc2cccnc2)S/C1=C\c1cccc(F)c1,-26,0.8*
COc1ccc(N2C(=O)CC(Cc3ccc(Cl)cc3)C2=O)cc1 (stereo not given),21,0.69*
O=C(COc1ccccc1[N+](=O)[O-])Nc1ccc2oc(-c3cc(Br)ccc3Cl)nc2c1,-18,1.2*
CCN(CC)C(=O)CN(c1ccc(OC)cc1)S(C)(=O)=O,6,1.1
COc1ccc(C(O)=C2C(=O)C(=O)N(CCc3ccccc3)C2c2ccc(F)cc2)cc1 (stereo not given),-10,0.95
CCOC(=O)c1ccc(NC(=O)CN(c2ccc(OCC)cc2)S(=O)(=O)c2ccc(SC)cc2)cc1,8,1
CC(NC(=O)c1cc2nc(-c3ccco3)cc(C(F)(F)F)n2n1)C1CC2CCC1C2 (stereo not given),20,0.7*
CC(NC(c1ccccc1)(c1ccccc1)c1ccccc1)C(=O)O (stereo not given),-2,0.61*
COc1ccccc1N1CCN(C(=O)CN(c2ccc(Br)cc2)S(=O)(=O)c2ccccc2)CC1,11,1
CC1CCCC(C)N1C(=O)c1nn2c(c1Cl)NC(c1cccs1)CC2C(F)(F)F (stereo not given),9,0.99
Cc1cccc(C(=O)Nc2nc3ccc(Br)cc3s2)c1,7,1.1
CN(C1=NS(=O)(=O)c2cc([N+](=O)[O-])ccc21)c1ccccc1,-2,0.89
Cc1ccc(C2CC(C(F)(F)F)n3ncc(C(=O)NCCN4CCOCC4)c3N2)cc1 (stereo not given),9,0.77*
Cc1ccc2c(-c3ccc([N+](=O)[O-])cc3)cc(=O)[nH]c2c1,1,0.62*
COc1ccc(/C=C2/SC(=S)N(CCCC(=O)OCCN(C)C)C2=O)cc1,4,0.8*
CCC1=NN2C(=N)/C(=C/c3ccc(-c4cccc([N+](=O)[O-])c4)o3)C(=O)N=C2S1,-4,0.94
COc1cc(/C=C2/SC(=S)N(CC(=O)Nc3ccccc3C(=O)O)C2=O)cc(OC)c1OC,10,1
COc1cccc(/C=C2/SC(=S)N(CC(=O)O)C2=O)c1O,6,0.98
CC(N=Cc1c(-c2ccccc2)[nH]n(-c2nc3ccccc3s2)c1=O)c1ccccc1 (stereo not given),7,1
